Source: ChEMBL document CHEMBL3433997, “St. Jude Leishmania screening dataset” (2016)

Experiments:
Assay type in all cases: functional
[1] = biological target: Solute carrier family 2, facilitated glucose transporter member 1 (Homo sapiens) (UniProt P11166); experiment: ST_JUDE_LEISH: Cytotoxicity at 2uM final concentration against transgenic Leishmania Mexicana promastigotes LmGLUT1 that are glucose transport deficient and complemented with the human glucose transporter GLUT1. Activity is measured by DNA content using SYBR green in vitro
[2] = biological target: Hexose transporter 1 (Plasmodium falciparum) (UniProt O97467); experiment: ST_JUDE_LEISH: Cytotoxicity at 2uM final concentration against transgenic Leishmania Mexicana promastigotes LmPfHT that are glucose transport deficient and complemented with the Plasmodium falciparum hexose transporter. Activity is measured by DNA content using SYBR green in vitro
[3] = biological target: Glucose transporter (Leishmania mexicana) (UniProt O61059); experiment: ST_JUDE_LEISH: Cytotoxicity at 2uM final concentration against transgenic Leishmania Mexicana promastigotes LmGT2 that are glucose transport deficient and complemented with the L. Mexicana glucose transporter 2. Activity is measured by DNA content using SYBR green in vitro

Solute carrier family 2, facilitated glucose transporter member 1 (Homo sapiens), sequence (P11166 whole entry): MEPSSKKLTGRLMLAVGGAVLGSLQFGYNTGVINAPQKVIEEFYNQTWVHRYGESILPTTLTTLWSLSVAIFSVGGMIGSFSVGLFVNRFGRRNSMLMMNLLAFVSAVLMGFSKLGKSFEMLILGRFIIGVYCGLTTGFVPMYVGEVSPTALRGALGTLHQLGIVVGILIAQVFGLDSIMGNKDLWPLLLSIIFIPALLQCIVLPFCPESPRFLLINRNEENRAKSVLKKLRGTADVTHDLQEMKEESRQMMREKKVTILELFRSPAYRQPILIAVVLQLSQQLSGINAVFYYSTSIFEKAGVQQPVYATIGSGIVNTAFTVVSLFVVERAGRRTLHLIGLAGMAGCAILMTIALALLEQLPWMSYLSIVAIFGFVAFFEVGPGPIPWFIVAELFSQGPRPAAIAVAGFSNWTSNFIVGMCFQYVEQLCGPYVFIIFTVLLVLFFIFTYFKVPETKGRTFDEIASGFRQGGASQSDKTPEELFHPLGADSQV

Row | Structure (SMILES) | inhibition [1] [%] | inhibition [2] [%] | inhibition [3] [%]
1 | O=C(NC1CCC(N2CCC(Cc3ccc(F)cc3)CC2)CC1)c1cc2ccccc2[nH]1 (configuration not stated) | 0.56 | 0.08 | 0.47
2 | CC(C)N1CCN(C(CN2CCN(CCCOc3ccc(-c4ccccc4)cc3)CC2)c2ccc(F)cc2)CC1 (configuration not stated) | 60.6 | 32 | 103
3 | COc1ccc(S(=O)(=O)NC2CCN(CCCOc3ccnc4cc(Cl)ccc34)C2)cc1OC (configuration not stated) | 3.41 | 3.81 | 2.88
4 | COc1ccc(NC(=O)[C@H](CC(C)C)Nc2cc(C)nc(NCC3CCCCC3)n2)cc1 | 3.07 | 2.78 | 0.83
5 | CCOc1ccccc1NC(=O)Nc1ccc2c(c1)CCN(C1CCC1)CC2 | 9.64 | 6.1 | 10.2
6 | O=C(Nc1nccs1)c1sc2ccccc2c1O | 3.63 | 2.26 | 1.45
7 | Cc1cc(NC(=O)NCCN2CCC(NC(=O)c3ccc(F)cc3)CC2)c2ccccc2n1 | -0.27 | -0.3 | -3.5
8 | COc1ccccc1C1CCN(C2CCC(NC(=O)/C=C/c3cc(F)cc(F)c3)CC2)CC1 (configuration not stated) | -1.84 | -1.17 | -2.6
9 | CCCC(=O)Nc1ccc(Nc2nc(C)cc(N3CCCC3)n2)cc1 | 1.82 | 4.49 | -0.91
10 | CCCCNC(=O)[C@H](CC1CCCCC1)NC(=O)c1ccc(O)c(-c2cccc(C(F)(F)F)c2)c1 | 2.16 | 3.75 | 3.61
11 | O=C(NCCc1ccccc1)N(Cc1cccc(-c2ccc(CNC3CCCC3)cc2)c1)C1CCN(Cc2ccccc2)CC1 | 13.9 | 13.2 | 11.2
12 | CCC[C@@H](C(=O)NCCc1cccc(OC)c1)N1C(=O)c2c(ccc(OC)c2OC)C1C(=O)Nc1c(C)cccc1C (some centres not stated) | 0.5 | 0 | 0.1
13 | O=C(/C=C/c1ccc(Cl)c(Cl)c1)NCCCCCN1CCC(NC(=O)c2ccc3ccccc3c2)CC1 | 0.51 | 0.83 | 1.46
14 | CN(C)CCN(C)Cc1ccc(-c2ccc3c(Nc4ccc(Oc5ccccc5)cc4)ccnc3c2)o1 | 0.78 | 2.26 | 2.63
15 | O=c1cc(NCCCNCc2cc3ccccc3s2)[nH]c2ccccc12 | 4.89 | 6.01 | 3.82
16 | O=c1cc(NCCCNCc2ccc(Cl)c(Cl)c2)[nH]c2cc(F)cc(F)c12 | 3.21 | 2.15 | 3.08
17 | COc1cccc(Nc2c(C(N)=O)cnc3ccc(-c4ccc([S+](C)[O-])cc4)cc23)c1 (configuration not stated) | 2.64 | 4.5 | 0.66
18 | Cc1cc(N[C@@H](Cc2ccccc2)C(=O)NC2CCCC2)nc(NCCOc2ccccc2)n1 | 1.41 | -1.48 | 2.19
19 | CC(C)(C)OC(=O)N1CCN(c2ccccc2NC(=O)c2cccc(C(F)(F)F)c2Oc2ccc(F)cc2)CC1 | -1.41 | 0.7 | 0.52
20 | COc1cc(-c2nc(C(C)(C)CN)[nH]c2-c2ccncc2)ccc1Br | 7.38 | 11.3 | 4.8
21 | CC(C)CCN(Cc1cncn1Cc1cccc(C(F)(F)F)c1)C(=O)c1ccccc1C#N | -3.54 | -0.35 | 0.86
22 | Oc1ccc(Cl)cc1Nc1nc(C(F)(F)F)nc2ccccc12 | 1.75 | 1.98 | 2.23
23 | COc1ccc2[nH]c(C)cc(=NN=Cc3ccccc3Cl)c2c1 | 5.14 | 5.23 | 1.92
24 | CCCCc1ccc(S(=O)(=O)Nc2ccc3c(c2)CCN(Cc2c[nH]c4cnccc24)CC3)cc1 | -1.78 | -0.79 | 5.76
25 | CC(=O)c1ccc(-c2ccc(C(=O)NCCCCN3CCC(c4ccc5c(c4OCC(N)=O)CCCC5)CC3)cc2)s1 | 1.36 | 0.76 | 1.72
26 | CCc1ccc(CN(CCCOc2cccc(CC(=O)NCc3c[nH]cn3)c2)Cc2ccc(-n3ccnc3)cc2)cc1 | 2.55 | 2.84 | 3.08
27 | CCC(C)(C)c1ccc(OCC(O)CN2CCCCC2)c(C(C)(C)CC)c1 (configuration not stated) | 14.6 | 15.2 | 13.2
28 | CCN(CC)c1ccc(-c2nc3cc(Cl)cnc3[nH]2)cc1 | 5.04 | 5.32 | 3.88
29 | Cc1ccccc1C1CCN(C2CCC(NC(=O)c3ccc(-c4ccccc4F)o3)CC2)CC1 (configuration not stated) | 3.69 | 2.49 | 1.85
